Calls of active or inactive are those of the source. Calls come from the whole dose curve; as a rule, active = well fitted curve in the direction sought with a large enough effect in the repeat runs; inconclusive = weak or mixed curves; inactive = flat fitted curve, though single readings scatter.
% is set by controls: 0 for no effect and ±100 for the full control effect.

A short description of the assay: qHTS assay to test for compound auto fluorescence at 590 nm (red) in HEK293 cells (AID 720679). The conditions noted are these: red autofluorescence 540/590 nm; series mostly up to 91.3 µM. An excerpt:
National Center for Advancing Translational Sciences [NCATS]
NIH Chemical Genomics Center [NCGC]
U.S. Environmental Protection Agency [EPA]
National Institutes of Environmental Health Sciences [NIEHS]
National Toxicology Program [NTP]
U.S. Food and Drug Administration [FDA]
Compound auto fluorescence often interferes with screening of the compound library against various biological targets and signaling pathways. Some of these compounds may have fluorophoric properties. Such properties may interfere with the assay outputs resulting in false positives and/or negatives. To decrease such complications and ensure the compound activities are relevant in terms of biological response, the Tox21 10K compound library was screened for auto fluorescence.
From the fluorophores used as reporter signals in our screening assays, the auto fluorescence equivalencies of compounds against three fluorophores have been evaluated: Triamterene, Fluorescein and Rose Bengal sodium for blue, green and red fluorescence, respectively. The fluorescence intensities were measured using Excitation/Emission wavelengths at 405/460nm, 485/535nm and 540/590nm for blue, green and red labels, respectively. This assay includes the red fluorescence data.
Tox21 Assay Protocol Summary:
2,000 HEK293 cells in 5 uL of culture medium containing 10% dialyzed FBS per well were dispensed into black wall/clear bottom 1536-well plates using a Multidrop Combi Dispenser (Thermo Scientific). The assay plates were incubated for 4-5 hr at 37C to allow cell attachment to the well bottom, followed by the transfer of 23 nL compound or DMSO vehicle by a pintool work station (Kalypsys, San Diego, CA). After the assay plates were incubated overnight at 37C and 5% CO2, fluorescence intensities in the assay plates were measured by an Envision (PerkinElmer, Shelton, CT) plate reader using three labels for measuring blue, green and red fluorescence at […] 460, 535 and 590nm respectively.
Turning to `CCCCCCCCCCCCCCCCOP(=O)([O-])OCC[N+](C)(C)C`, the outcome was inactive.

As to `CCC(=O)Nc1ccc(O)cc1`, the call was inactive.

On to `O=C1CCCCCCCCCCC(=O)OCCO1`, for which the molecule was classed as inactive.

Regarding `O=[N+]([O-])c1nccn1CO[C@@H](CO)[C@H](O)CO`, the molecule was classed as inactive.

As for `Cc1cc2nc(N)sc2cc1C`, the call was inactive.

As for `O=S(=O)(O)C(F)(F)F`, the molecule was classed as inactive.

Take `Nc1cccc(S(=O)(=O)O)c1`: the result was inactive.

In the case of `ICCc1ccccc1`, the result was inactive.

With `CCOC(=O)C(Br)c1ccccc1` (stereo not given), the molecule was classed as inactive.

With `O=Cc1ccc(F)c(Br)c1`, the molecule was called inactive.

`CCOC(=O)CS`: the molecule was called inactive.

For the molecule `O=C(O[C@@H](C(=O)O)[C@@H](OC(=O)c1ccccc1)C(=O)O)c1ccccc1`, the call was inactive.

`CC(C)c1ccccc1`: the molecule was classed as inactive.

For `CC/C=C\CCOC(=O)C(C)C`, the molecule was called inactive.

On to `Oc1ccccc1F`, for which the outcome was inactive.

For `CC1CN(c2ccccc2)NC1=O` (stereo not given), the call was inactive.

For the molecule `N#Cc1ccc(C(c2ccc(C#N)cc2)n2cncn2)cc1`, the molecule was called inactive.

For the molecule `CCNCCO`, the result was inactive.

As to `CCCCOc1cc(C(=O)NCCN(CC)CC)c2ccccc2n1`, the fluorescence, % of fluorescent control is -0.209% [at 18.6 µM] (inactive).

Consider `NC(=O)Cc1cccc(C(=O)c2ccccc2)c1N`, for which the result was inactive.

Turning to `O=C(Cl)c1cccc([N+](=O)[O-])c1`, the molecule was called inactive.

For `CCCCCCCOC(=O)CCC`, the result was inactive.

On to `CN1CCC[C@@H]1Cc1c[nH]c2ccc(CCS(=O)(=O)c3ccccc3)cc12`, for which the molecule was classed as inactive.

Take `OCCN(CCO)c1ccccc1`: the result was inactive.

Consider `Cc1ccsc1C(=CCCN1CCC[C@@H](C(=O)O)C1)c1sccc1C`, for which the result was inactive.

Consider `FC(F)(F)C(F)(F)C(F)(F)C(F)(F)C(F)(F)C(F)(F)C(F)(F)C(F)(F)Br`, for which the call was inactive.

Regarding `Oc1ccccc1C=NCc1ccccc1`, the result was inactive.

Consider `CCCCC1CCC(=O)O1` (stereo not given), for which the outcome was inactive.

On to `CCOc1ccc(NS(=O)(=O)c2ccc(N)cc2)nn1`, for which the outcome was inactive.

Take `O=CCCc1ccccc1`: the outcome was inactive.

Turning to `CCCCCCCCCC/C=C/C#N`, the molecule was called inactive.

For `CC1=C2[C@H](/C=C(\C)C(=O)O)CC[C@@H](C)[C@H]2CC1`, the result was inactive.

As to `NCCC(O)(P(=O)(O)O)P(=O)(O)O`, the result was inactive.

As for `Nc1ccc2ccccc2c1S(=O)(=O)O`, the molecule was classed as inactive.

As for `Cc1cc(S(=O)(=O)O)c(N)cc1Cl`, the result was inactive.

Take `CC(C)(CO)[C@@H](O)C(=O)NCCC(=O)O`: the outcome was inactive.

`COc1cc(N)c(Cl)cc1C(=O)NC1CCN(Cc2ccccc2)CC1`: the fluorescence, % of fluorescent control was -0.139% [at 18.6 µM] (inactive).

For `COc1ccccc1OCC(O)COC(N)=O` (stereo not given), the fluorescence, % of fluorescent control is 0.0645% [at 18.6 µM] (inactive).

Take `CC1=NN(c2cc(Cl)c(S(=O)(=O)O)cc2Cl)C(=O)C1N=Nc1ccc(S(=O)(=O)O)cc1` (stereo not given): the outcome was inactive.

Turning to `COc1ccc(Nc2ccc(OC)cc2)cc1`, the molecule was called inactive.

(Values after PubChem BioAssay (Tox21).)
